Hits are enriched below; roughly 12% of the tested compounds scored in any of these assays.
USP30 block – inhibitors of human USP30 deubiquitinase | Ubiquitin carboxyl-terminal hydrolase 30 (Homo sapiens), Q70CQ3 | purified USP30, Ub-rhodamine cleavage fluorescence | inhibition, % at 25 µM | 47,000 tested, 5.3% active
OTUD3 block – inhibitors of human OTUD3 deubiquitinase | OTU domain-containing protein 3 (Homo sapiens), Q5T2D3 | purified OTUD3, Ub-rhodamine fluorescence, 2 h | inhibition, % at 25 µM | 47,000 tested, 0.7% active
USP28 inh – inhibitors of human USP28 deubiquitinase | Ubiquitin carboxyl-terminal hydrolase 28 (Homo sapiens), Q96RU2 | purified USP28, Ub-rhodamine cleavage fluorescence, 30 min | inhibition, % at 25 µM | 47,000 tested, 3% active | AID 1645857, 2021
Target sequence (Q96RU2 whole entry, looked up): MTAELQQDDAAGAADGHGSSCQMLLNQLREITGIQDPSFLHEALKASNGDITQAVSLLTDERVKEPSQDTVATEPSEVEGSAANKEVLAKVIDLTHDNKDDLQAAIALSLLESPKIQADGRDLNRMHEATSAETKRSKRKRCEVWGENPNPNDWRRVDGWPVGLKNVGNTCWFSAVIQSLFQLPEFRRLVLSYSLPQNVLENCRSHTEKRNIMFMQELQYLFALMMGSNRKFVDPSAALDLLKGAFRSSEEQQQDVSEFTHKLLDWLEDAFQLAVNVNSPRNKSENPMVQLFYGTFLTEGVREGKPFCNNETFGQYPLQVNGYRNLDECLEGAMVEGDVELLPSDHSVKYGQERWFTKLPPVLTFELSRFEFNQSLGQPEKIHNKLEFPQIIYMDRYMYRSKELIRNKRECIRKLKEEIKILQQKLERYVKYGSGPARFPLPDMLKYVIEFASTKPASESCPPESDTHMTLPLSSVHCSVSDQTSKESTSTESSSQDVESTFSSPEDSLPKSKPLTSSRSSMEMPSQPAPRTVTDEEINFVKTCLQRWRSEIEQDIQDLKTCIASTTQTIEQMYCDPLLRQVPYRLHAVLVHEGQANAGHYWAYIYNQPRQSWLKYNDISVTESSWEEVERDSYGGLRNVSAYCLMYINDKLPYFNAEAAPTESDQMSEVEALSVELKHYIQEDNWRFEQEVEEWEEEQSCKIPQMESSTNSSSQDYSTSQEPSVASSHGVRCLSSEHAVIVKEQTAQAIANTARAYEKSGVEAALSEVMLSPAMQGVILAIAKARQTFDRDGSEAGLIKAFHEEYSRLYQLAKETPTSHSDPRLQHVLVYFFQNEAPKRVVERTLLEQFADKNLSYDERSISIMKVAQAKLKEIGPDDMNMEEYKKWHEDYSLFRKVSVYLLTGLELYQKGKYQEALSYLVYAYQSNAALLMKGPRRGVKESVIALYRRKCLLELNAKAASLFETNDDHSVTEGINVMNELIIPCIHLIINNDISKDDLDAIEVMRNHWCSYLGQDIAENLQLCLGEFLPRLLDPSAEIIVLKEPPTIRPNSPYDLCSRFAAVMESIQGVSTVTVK
USP17 block – inhibitors of human USP17 deubiquitinase. Ubiquitin carboxyl-terminal hydrolase 17-like protein 5 (Homo sapiens), A8MUK1. purified USP17, Ub-rhodamine cleavage fluorescence, 3 h. inhibition, % at 50 µM. 47,000 tested, 6.5% active
The depositor's hits bear a star; i = inactive; . = no result shown. Cut-off read from the data, not from the text of the source: active = inhibition above about 30%; inactive = the rest.

SMILES	USP30 block	OTUD3 block	USP28 inh	USP17 block
O=C(/C=C/c1ccc2c(c1)OCO2)c1ccc(-n2cncn2)cc1	.	-4	.	45*
CN(C)Cc1ccc(C(=O)Nc2ccc(-c3nccs3)cc2)cc1	0	-7	88*	-22
Cc1ccc(NC(=O)COc2ccccc2-c2noc(-c3cccc(F)c3)n2)cc1	0	0	-3	17
Cc1noc(-c2csc(C(=O)NCc3ccccc3)n2)n1	23	14	28	10
COCC(=O)N1CCC2(C1)CN(c1ccccc1)C(=O)CN2C (stereo not drawn)	12	10	7	-9
N#Cc1ccc(-c2ccc(OCC(=O)Nc3ccc4c(c3)CCC4)cc2)cc1	44*	42*	41*	24
COc1ccc(-c2ocnc2C(=O)NCc2cccc(OC)c2)cc1	23	11	44*	22
COc1ccc(Cc2noc(C3(c4ccc(OC)cc4)CCOCC3)n2)cc1	7	8	7	14
O=C(CCc1ccc2c(c1)CCO2)Nc1cccnc1	-1	-6	3	-6
Cc1cn[nH]c1C1COCCN1C(=O)c1noc2c1CCCC2 (stereo not drawn)	3	-3	-7	5
COc1ccc(Cn2cc(S(=O)(=O)N3CCCCC3)ccc2=O)cc1	8	9	6	2
O=C(CCc1c[nH]c2ccccc12)Nc1ccc(N2CCOCC2)cc1	33*	4	62*	60*
N#Cc1c(-c2ccco2)ccn2nc(-c3ccc(Cl)cc3Cl)nc12	-46	2	-11	46*
Cc1ccc(-c2n[nH]c3c2CN(C(=O)C2CCCO2)CC3)cc1 (stereo not drawn)	0	1	-6	1
Cc1nn(-c2ccccc2)c2c1[C@@H](c1ccc3c(c1)OCCO3)[C@H](NC(=O)c1ccccc1)C(=O)N2	-24	-7	-10	-2
Cn1c(SCC(=O)Nc2ccc3c(c2)OCCO3)nnc1C(F)(F)F	2	0	10	-1
CN(C)C(=O)N1CCC(c2nc3ccc(-c4cccc(F)c4)cn3n2)CC1	0	-4	1	-125
COc1ccc(-c2ocnc2C(=O)NCc2ccc(F)cc2)cc1	-4	4	55*	12
CCN1CCN(CC2CCN(S(=O)(=O)c3ccc4c(c3)CCC4)CC2)CC1	15	4	0	2
Cc1ccc(NC(=O)c2cc(-c3ccncc3)n[nH]2)c(C)c1	16	6	6	2
COc1ccc(NC(=O)c2nnc(C(=O)NCc3ccccc3F)s2)cc1	-2	-1	0	5
COc1cccc2cc(C(=O)Nc3ccc4c(c3)OCCO4)oc12	1	2	51*	1
O=C(O)c1ccccc1C(=O)Nc1ccc(SC(C(=O)Nc2ccccc2Cl)c2ccccc2)cc1 (stereo not drawn)	4	9	24	47*
CC(C)NS(=O)(=O)c1ccc(CCC(=O)Nc2ccc3c(c2)OCCO3)cc1	0	-5	82*	2
Clc1cc(-c2nc(-c3cccc(-c4ccn[nH]4)c3)no2)ccn1	5	-2	1	41*
SMILES	USP30 block	OTUD3 block	USP28 inh	USP17 block
O=C(CSc1nnc(-c2cccnc2)o1)Nc1cccc(Cl)c1	30	9	15	33*
Cc1cccc(NC(=O)CCN2C(=O)c3cccnc3Sc3ccccc32)c1C	15	5	5	.
Clc1ccc(-c2cnc(Oc3ccc(Cl)c4cccnc34)nc2)cc1	19	6	9	15
COc1ccccc1C1CC(=O)Nc2n[nH]c(-c3ccccc3)c21 (stereo not drawn)	0	-2	7	.
O=C(Nc1ccc(-n2cccc2)cc1)c1ccc(Cl)cc1Cl	-46	12	19	15
Cn1c(SCC(=O)Nc2ccccc2Br)nnc1-c1ccccn1	14	8	8	9
CN(C)c1ccc(-c2noc(C(=O)NC3CC(C)(C)NC(C)(C)C3)n2)cc1	26	6	14	5
CC(C)(C)CN1CCC[C@H]1c1nc(-c2cncnc2N)no1	-16	-3	1	-1
O=C(O)Cc1ccc(NC(=O)C2Cc3ccccc3C(=O)O2)cc1 (stereo not drawn)	2	3	3	-6
CCOc1c(C)cc(S(=O)(=O)Nc2ccc3c(c2)N(C(C)=O)CC3)cc1C	.	-7	.	68*
O=C(Nc1cc(C(F)(F)F)cc(C(F)(F)F)c1)c1ccc(-c2ccccn2)s1	41*	8	12	19
O=C(Nc1ccc(S(=O)(=O)N2CCCCC2)cc1)c1ccccn1	.	4	.	75*
CCN1C(=O)COc2ccc(NC(=O)c3ccc(OCc4nonc4C)cc3)cc21	19	3	70*	22
O=C(CN1CCC(c2nc(-c3cccc(F)c3)no2)CC1)NC1CCCC1	25	10	4	0
COc1cccc(CC(NC(C)=O)C(=O)NC2CCN(c3nc(OC)nc(OC)n3)CC2)c1 (stereo not drawn)	-32	-10	-17	-11
CCCC[C@@H](C)/C=C(C)/C=C(\C)C(=O)NC1=C[C@](O)(/C=C/C=C/C=C/C(=O)NC2=C(O)CCC2=O)[C@@H]2O[C@@H]2C1=O	2	69*	73*	73*
CN(C)c1cc(-n2cnc(C(=O)Nc3ccccc3)c2)ncn1	26	-2	9	17
COc1ccc(NC(=O)NC(COC(=O)Nc2ccc(OC)cc2)c2ccccc2)cc1 (stereo not drawn)	95*	30	33*	60*
COc1ccc(Nc2nc3c(S(=O)(=O)c4ccc(C)cc4)nnn3c3ccsc23)c(OC)c1	67*	13	16	28
O=C(CC(C(=O)Nc1ccc2c(c1)OCO2)C(=O)c1ccccc1)Nc1ccc(Cl)cc1F (stereo not drawn)	59*	25	19	34*
COC(=O)[C@@]12Oc3ccc(-c4ccc5c(c4O)C(O)=C4C(=O)C[C@H](C)[C@H](O)[C@]4(C(=O)OC)O5)c(O)c3C(O)=C1C(=O)C[C@H](C)[C@H]2O	21	10	0	-25
Cn1nc(-c2nc(-c3ccccc3)no2)c2c1CCN(C(=O)C1CCC1)C2	6	-6	9	2
O=C(Nc1ccc(Br)cc1)c1cc(=O)[nH]c2ccccc12	35*	5	15	7
CC(=O)O[C@@H](C/C=C(\C)C(=O)O)[C@@H](C)[C@H]1C[C@H](OC(C)=O)[C@@]2(C)C3=CC[C@H]4C(C)(C)[C@H](OC(C)=O)CC[C@]4(C)C3=CC[C@]12C	101*	92*	100*	100*
O=C(NCCc1c[nH]c2ccccc12)/C(=C/c1cccc2ccccc12)NC(=O)c1ccccc1	10	-12	-4	10
COc1ccccc1CNC(=O)CCCCn1c(=O)c2ccccc2n(CC(=O)NCCC2=CCCCC2)c1=O	4	6	-3	43*
Cc1ccc(NC(=O)Cn2c(Nc3cccc(C)c3)nc(C)cc2=O)cc1	58*	18	16	36*
COc1ccc(CCNC(=O)C(=O)c2c(C)n(C)c3ccccc23)cc1OC	0	3	5	48*
Cc1ccc(S(=O)(=O)c2cnc3ccc(F)cc3c2N2CCCC2)cc1	37*	21	18	13

High-throughput results from PubChem.
